{
  "source": "PubChem BioAssay AID463205",
  "about": "(Broad Institute, 2010)",
  "note": "Among all 2,400 compounds or so, about 20 (0.8%) were called active.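 The calls were made as follows: active = AC50 no more than ten times the highest tested concentration, or full inhibition at every dose giving a flat fit (cut at about 30 µM in these data); inconclusive = flat fit with activity between 30% and 70%, or poor-quality invalid fit; inactive = AC50 more than ten times the top tested dose.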 Many of the other results were omitted from the sample, so actives are more common in it than they were.",
  "data": [
    {"assay": "inhibitors of ADP-Glo detection reagents, dose response, artefact control for GSK-3a inhibitor project, biochemical, luminescence, cell-free, homogeneous (AID 463205);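 also: kinase-free counter-screen against the ADP-Glo detection reagents only; potency is for inhibitors that reduce the luminescence signal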", "details": "5 uM ADP", "values": [
      {"smiles": "CC(C)(C)C(=O)c1cnc(Nc2ccccc2Cl)s1", "AC50": "> 30 µM (inactive)"},
      {"smiles": "CCOc1ccc2ccccc2c1/C=N/n1cncn1", "AC50": "> 30 µM (inactive)"},
      {"smiles": "COc1ccc(Nc2sc(C(=O)c3ccc(Cl)cc3)c(N)c2C(=O)Nc2ccccc2OC)cc1", "AC50": "> 30 µM (inactive)"},
      {"smiles": "Cc1ccc(C(=O)O/N=C(\\N)c2cccc([N+](=O)[O-])c2)cc1", "AC50": "> 30 µM (inactive)"},
      {"smiles": "CCOC(=O)c1[nH]c2c(c1C)C(=O)CC(c1ccc(OC)c(OC)c1)C2", "note": "(stereo not given)", "AC50": "> 30 µM (inactive)"},
      {"smiles": "N#Cc1c2c(c(NCc3ccco3)n3c1nc1ccccc13)CCC2", "AC50": "> 30 µM (inactive)"},
      {"smiles": "CCCNC(=O)NC(C(=O)OC)C12CC3CC(CC(C3)C1)C2", "note": "(stereo not given)", "AC50": "> 30 µM (inactive)"},
      {"smiles": "CCOC(=O)N1CCc2c(sc3[nH]c(=S)[nH]c(=S)c23)C1", "AC50": "> 30 µM (inactive)"},
      {"smiles": "N#CC1=C(SCc2ccccc2)NC(=O)CC1c1ccco1", "note": "(stereo not given)", "AC50": "> 30 µM (inactive)"},
      {"smiles": "O=C(Nc1cccc(-c2cnc3ccccc3n2)c1)c1ccncc1", "AC50": "> 30 µM (inactive)"},
      {"smiles": "CCOc1ccc(S(=O)(=O)Nc2cccc(C(=O)NCCCn3ccnc3)c2)cc1", "AC50": "> 30 µM (inactive)"},
      {"smiles": "Cc1sc2ncnc(N3CCC(C(=O)Nc4ccc(C#N)cc4)CC3)c2c1C", "AC50": "> 30 µM (inactive)"},
      {"smiles": "Cc1nc(N2CCOCC2)nc(N2CCCCC2)c1[N+](=O)[O-]", "AC50": "> 30 µM (inactive)"},
      {"smiles": "COc1cccc(C(=O)O/N=C(\\N)c2ccccn2)c1", "AC50": "18.9 µM (active)"},
      {"smiles": "O=C(NCCCn1ccnc1)C(=O)NC1CCCCC1", "AC50": "> 30 µM (inactive)"},
      {"smiles": "CC(C)N=C(NC#N)SCc1ccc(F)cc1", "AC50": "> 30 µM (inactive)"},
      {"smiles": "CC(=O)N1CCN(c2ccccc2NC(=O)c2ccc(Br)o2)CC1", "AC50": "> 30 µM (inactive)"},
      {"smiles": "Nc1nccnc1C(=O)N/N=C/c1ccco1", "AC50": "> 30 µM (inactive)"},
      {"smiles": "COc1cc(Br)c(C2C(C#N)=C(N)Oc3n[nH]c(-c4cccnc4)c32)cc1OC", "note": "(stereo not given)", "AC50": "> 30 µM (inactive)"},
      {"smiles": "O=[N+]([O-])c1cc(S(=O)(=O)c2ccc(N3CCCCC3)c([N+](=O)[O-])c2)ccc1N1CCCCC1", "AC50": "> 30 µM (inactive)"},
      {"smiles": "COCCNC(=O)c1ccc(Cn2c(=S)[nH]c3cc4c(cc3c2=O)OCO4)cc1", "AC50": "> 30 µM (inactive)"},
      {"smiles": "COc1ccc(C(=O)NNC(=O)c2ccccn2)cc1", "AC50": "14.9 µM (active)"},
      {"smiles": "Nc1ncnc2c1ncn2[C@@H]1O[C@H](COS(=O)(=O)O)[C@@H](O)[C@H]1O", "AC50": "> 30 µM (inactive)"},
      {"smiles": "CC(=O)c1cccc(NC(=S)NC(=O)CC(C)C)c1", "AC50": "> 30 µM (inactive)"},
      {"smiles": "COc1ccc(CNc2ccc3cn[nH]c3c2)c(OC)c1OC", "AC50": "> 30 µM (inactive)"},
      {"smiles": "NS(=O)(=O)c1ccc(Nc2nc(-c3ccccc3)cs2)cc1", "AC50": "> 30 µM (inactive)"},
      {"smiles": "COc1ccc(CCn2cnc(=O)c(C#N)c2C)cc1OC", "AC50": "> 30 µM (inactive)"},
      {"smiles": "Cc1cc(C)c2[nH]c(O)c(N=Nc3ccc(C(=O)O)cc3)c2c1", "AC50": "> 30 µM (inactive)"},
      {"smiles": "CCCCCCCCCCCCCCCC[N+](C)(C)CC", "AC50": "> 30 µM (inactive)"},
      {"smiles": "CC(=O)Nc1ccc(Nc2ncnc(N)c2[N+](=O)[O-])cc1", "AC50": "> 30 µM (inactive)"},
      {"smiles": "COCCOC(=O)c1[nH]c2c(c1C)C(=O)CC(c1cc(OC)c(OC)c(OC)c1)C2", "note": "(stereo not given)", "AC50": "> 30 µM (inactive)"},
      {"smiles": "COc1ccccc1NC(=O)CSc1nnc(-c2ccccc2)o1", "AC50": "> 30 µM (inactive)"},
      {"smiles": "Cc1nc2ccccc2n2c(-c3ccccc3)c3c(=O)n(C)c(=O)n(C)c3c12", "AC50": "> 30 µM (inactive)"},
      {"smiles": "COc1ccccc1NC(=O)Nc1ccccc1Br", "AC50": "> 30 µM (inactive)"},
      {"smiles": "COc1ccc(C(=O)Nc2nc(C)cc(C)n2)cc1", "AC50": "> 30 µM (inactive)"},
      {"smiles": "O=C1CC(c2cccs2)CC2=C1C(c1ccccc1)n1ncnc1N2", "note": "(stereo not given)", "AC50": "> 30 µM (inactive)"},
      {"smiles": "Nc1nonc1-n1nnc(C(=O)N/N=C/c2ccncc2)c1CSc1ccc(Cl)cc1", "AC50": "> 30 µM (inactive)"},
      {"smiles": "N#Cc1c(NC(=O)CSc2n[nH]c(N)n2)oc(-c2ccccc2)c1-c1ccccc1", "AC50": "> 30 µM (inactive)"},
      {"smiles": "Cc1nnc(SCC(=O)N2c3ccccc3CC2C)s1", "note": "(stereo not given)", "AC50": "> 30 µM (inactive)"},
      {"smiles": "CCOC(=O)c1cnc2c(Cl)c(Cl)ccc2c1N1CCN(C)CC1", "AC50": "> 30 µM (inactive)"},
      {"smiles": "Cc1cccc(NC(=O)CSCc2nc3c(nnn3Cc3ccc(F)cc3)c(=O)[nH]2)c1C", "AC50": "> 30 µM (inactive)"},
      {"smiles": "C#CCOCCOCCOCCNc1nc(N2CCN(C(=O)CCCCCCCCCCNC(=O)[C@H]([C@@H](C)CC)n3cc(CCCCCN)nn3)CC2)nc(N2CCN(C(=O)CCCCCCCCCCNC(=O)[C@H](CO)n3cc(CCCCCN)nn3)CC2)n1", "AC50": "> 30 µM (inactive)"},
      {"smiles": "Cc1nc(NCC2CCCO2)nc2c1C(=O)CC(C)(C)C2", "note": "(stereo not given)", "AC50": "> 30 µM (inactive)"},
      {"smiles": "COc1ccc(/C=C/c2nc(N)nc(-c3ccccc3O)n2)cc1OC", "AC50": "> 30 µM (inactive)"},
      {"smiles": "CCC(C)Nc1nc(N)c([N+](=O)[O-])c(N2CCCCCC2)n1", "note": "(stereo not given)", "AC50": "> 30 µM (inactive)"},
      {"smiles": "O=C(NCCN1CCN(Cc2ccccc2)CC1)Nc1cc(Cl)cc(Cl)c1", "AC50": "> 30 µM (inactive)"},
      {"smiles": "COc1ccc(OC)c(/C=C2\\Oc3cc(OCC(=O)N4CCC[C@H]4C(=O)O)ccc3C2=O)c1", "AC50": "> 30 µM (inactive)"},
      {"smiles": "O=C(CSc1nnc(-c2ccc(O)cc2)o1)Nc1ccccc1Br", "AC50": "> 30 µM (inactive)"},
      {"smiles": "O=C(c1ccc(Cl)cc1)c1cnc(Nc2ccccc2)s1", "AC50": "> 30 µM (inactive)"},
      {"smiles": "Cc1nc2c(C)cccn2c1/C(O)=C1\\C(=O)C(=O)N(CCN2CCOCC2)C1c1cccs1", "note": "(stereo not given)", "AC50": "> 30 µM (inactive)"},
      {"smiles": "CC(C)c1cc(C(N)=O)c(NC(=O)C2CCC2)s1", "AC50": "> 30 µM (inactive)"},
      {"smiles": "CC(=O)Nc1ccc(C2(c3ccc(NC(C)=O)cc3)NC(=O)c3ccccc32)cc1", "AC50": "> 30 µM (inactive)"},
      {"smiles": "O=C(O)CCSc1nnc(-c2ccncc2)n1-c1ccccc1", "AC50": "> 30 µM (inactive)"},
      {"smiles": "CCOC(=O)CC(C#N)c1c[nH]c2ccccc12", "note": "(stereo not given)", "AC50": "> 30 µM (inactive)"},
      {"smiles": "CC(/C=N/NC(=O)CSc1nc2ccccc2n1C)=C\\c1ccco1", "AC50": "> 30 µM (inactive)"}
    ]}
  ]
}
